# Test results taken from the supplement of paper PMC8728848.
# Many of the other results were omitted from the sample, so the strongest signals are more common in it than they were.
# Columns and labels:
# Assay in all cases: glycan array binding signal (z-score within array); higher = stronger binding
# Conditions in all cases: glycan notation: IUPAC condensed, linker removed
# [1] = molecular target: Fuc(a1-2)Gal(b1-3)GalNAc(a1-3)[Fuc(a1-2)]Gal(b1-4)Glc
# Summary of the method: (§1)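 Arrays were curated from the Consortium for Functional Glycomics database, 3228 in total, and kept only where the protein sequence was available. Binding is expressed as a within-array Z-score. This score was averaged across arrays of the same protein sequence at different concentrations or buffers and across linkers, and negative values can be read as non-binding.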
# [2] = molecular target: Fuc(a1-2)Gal(b1-3)GlcNAc(b1-3)GalNAc
# Summary of the method: as §1
# [3] = molecular target: Fuc(a1-2)Gal(b1-4)GlcNAc(b1-2)Man(a1-3)[Fuc(a1-2)Gal(b1-4)GlcNAc(b1-2)Man(a1-6)]Man(b1-4)GlcNAc(b1-4)[Fuc(a1-6)]GlcNAc
# Summary of the method: as §1
# [4] = molecular target: Fuc(a1-2)Gal(b1-4)GlcNAc6S
# Summary of the method: as §1
# [5] = molecular target: Fuc(a1-2)[Gal(a1-3)]Gal(b1-3)GalNAc(b1-3)Gal(a1-4)Gal(b1-4)Glc
# Summary of the method: as §1
# [6] = molecular target: Fuc(a1-2)[Gal(a1-3)]Gal(b1-3)GlcNAc(b1-6)GalNAc
# Summary of the method: as §1
# [7] = molecular target: Fuc(a1-2)[Gal(a1-3)]Gal(b1-4)GlcNAc(b1-2)Man(a1-3)[Fuc(a1-2)[Gal(a1-3)]Gal(b1-4)GlcNAc(b1-2)Man(a1-6)]Man(b1-4)GlcNAc(b1-4)GlcNAc
# Summary of the method: as §1
# [8] = molecular target: Fuc(a1-2)[Gal(a1-3)]Gal(b1-4)GlcNAc(b1-6)GalNAc
# Summary of the method: as §1
# [9] = molecular target: Fuc(a1-2)[GalNAc(a1-3)]Gal(b1-3)GlcNAc
# Summary of the method: as §1
# [10] = molecular target: Fuc(a1-2)[GalNAc(a1-3)]Gal(b1-4)GlcNAc(b1-2)Man(a1-3)[Fuc(a1-2)[GalNAc(a1-3)]Gal(b1-4)GlcNAc(b1-2)Man(a1-6)]Man(b1-4)GlcNAc(b1-4)GlcNAc
# Summary of the method: as §1
# [11] = molecular target: Fuc(a1-2)[GalNAc(a1-3)]Gal(b1-4)[Fuc(a1-3)]GlcNAc(b1-3)GalNAc
# Summary of the method: as §1
# Fuc(a1-3)GlcNAc = molecular target: Fuc(a1-3)GlcNAc
# Summary of the method: as §1
# [12] = molecular target: Fuc(a1-3)[Gal(b1-4)]GlcNAc(b1-4)Gal(b1-4)[Fuc(a1-3)]GlcNAc
# Summary of the method: as §1
# [13] = molecular target: Fuc(a1-3)[Gal(b1-4)]GlcNAc(b1-6)[Gal(b1-3)GlcNAc(b1-3)]Gal(b1-4)Glc
# Summary of the method: as §1
# Gal(a1-4)Gal(b1-4)GlcNAc = molecular target: Gal(a1-4)Gal(b1-4)GlcNAc
# Summary of the method: as §1
# [14] = molecular target: Gal(b1-3)Gal(b1-4)GlcNAc(b1-2)Man(a1-3)[Gal(b1-3)Gal(b1-4)GlcNAc(b1-2)Man(a1-6)]Man(b1-4)GlcNAc(b1-4)GlcNAc
# Summary of the method: as §1
# [15] = molecular target: Gal(b1-3)GlcNAc(b1-3)Gal(b1-4)GlcNAc(b1-2)Man(a1-3)[Gal(b1-3)GlcNAc(b1-3)Gal(b1-4)GlcNAc(b1-2)Man(a1-6)]Man(b1-4)GlcNAc(b1-4)GlcNAc
# Summary of the method: as §1
# [16] = molecular target: Gal(b1-3)[Fuc(a1-4)]GlcNAc(b1-6)GalNAc
# Summary of the method: as §1
# [17] = molecular target: Gal(b1-3)[Neu5Ac(a2-6)]GalNAc
# Summary of the method: as §1
# [18] = molecular target: Gal(b1-4)GlcNAc(b1-2)Man(a1-3)[Gal(b1-4)GlcNAc(b1-2)Man(a1-6)]Man(b1-4)GlcNAc(b1-4)GlcNAc
# Summary of the method: as §1
# [19] = molecular target: Gal(b1-4)GlcNAc(b1-2)Man(a1-3)[Gal(b1-4)GlcNAc(b1-2)Man(a1-6)][Gal(b1-4)GlcNAc(b1-4)]Man(b1-4)GlcNAc(b1-4)[Fuc(a1-6)]GlcNAc
# Summary of the method: as §1
# [20] = molecular target: Gal(b1-4)GlcNAc(b1-2)Man(a1-6)[Man(a1-3)]Man(b1-4)GlcNAc(b1-4)GlcNAc
# Summary of the method: as §1
# [21] = molecular target: Gal(b1-4)GlcNAc(b1-2)[Gal(b1-4)GlcNAc(b1-4)]Man(a1-3)[Gal(b1-4)GlcNAc(b1-2)[Gal(b1-4)GlcNAc(b1-6)]Man(a1-6)]Man(b1-4)GlcNAc(b1-4)GlcNAc
# Summary of the method: as §1
# [22] = molecular target: Gal(b1-4)GlcNAc(b1-2)[Gal(b1-4)GlcNAc(b1-6)]Man(a1-6)[GlcNAc(b1-4)][Gal(b1-4)GlcNAc(b1-2)Man(a1-3)]Man(b1-4)GlcNAc(b1-4)GlcNAc
# Summary of the method: as §1
# [23] = molecular target: Gal(b1-4)GlcNAc(b1-3)Gal(b1-4)GlcNAc(b1-3)Gal(b1-4)GlcNAc(b1-3)Gal(b1-4)GlcNAc(b1-2)[Gal(b1-4)GlcNAc(b1-3)Gal(b1-4)GlcNAc(b1-3)Gal(b1-4)GlcNAc(b1-3)Gal(b1-4)GlcNAc(b1-6)]Man(a1-6)[Gal(b1-4)GlcNAc(b1-3)Gal(b1-4)GlcNAc(b1-3)Gal(b1-4)GlcNAc(b1-3)Gal(b1-4)GlcNAc(b1-2)Man(a1-3)]Man(b1-4)GlcNAc(b1-4)[Fuc(a1-6)]GlcNAc
# Summary of the method: as §1
# [24] = molecular target: Gal(b1-4)GlcNAc(b1-3)Gal(b1-4)GlcNAc(b1-3)Gal(b1-4)GlcNAc(b1-3)Gal(b1-4)GlcNAc(b1-3)Gal(b1-4)GlcNAc(b1-2)Man(a1-3)[Gal(b1-4)GlcNAc(b1-3)Gal(b1-4)GlcNAc(b1-3)Gal(b1-4)GlcNAc(b1-3)Gal(b1-4)GlcNAc(b1-3)Gal(b1-4)GlcNAc(b1-2)Man(a1-6)]Man(b1-4)GlcNAc(b1-4)GlcNAc
# Summary of the method: as §1
# [25] = molecular target: Gal(b1-4)GlcNAc(b1-3)Gal(b1-4)GlcNAc(b1-3)Gal(b1-4)GlcNAc(b1-3)Gal(b1-4)GlcNAc(b1-3)Gal(b1-4)GlcNAc(b1-2)Man(a1-3)[Gal(b1-4)GlcNAc(b1-3)Gal(b1-4)GlcNAc(b1-3)Gal(b1-4)GlcNAc(b1-3)Gal(b1-4)GlcNAc(b1-3)Gal(b1-4)GlcNAc(b1-2)Man(a1-6)]Man(b1-4)GlcNAc(b1-4)[Fuc(a1-6)]GlcNAc
# Summary of the method: as §1
# [26] = molecular target: Gal(b1-4)GlcNAc(b1-3)Gal(b1-4)GlcNAc(b1-3)Gal(b1-4)GlcNAc(b1-3)Gal(b1-4)GlcNAc(b1-3)Gal(b1-4)GlcNAc(b1-3)Gal(b1-4)GlcNAc(b1-2)Man(a1-3)[Gal(b1-4)GlcNAc(b1-3)Gal(b1-4)GlcNAc(b1-3)Gal(b1-4)GlcNAc(b1-3)Gal(b1-4)GlcNAc(b1-3)Gal(b1-4)GlcNAc(b1-3)Gal(b1-4)GlcNAc(b1-2)Man(a1-6)]Man(b1-4)GlcNAc(b1-4)GlcNAc
# Summary of the method: as §1
# [27] = molecular target: Gal(b1-4)GlcNAc(b1-3)[GlcNAc(b1-6)]Gal(b1-4)GlcNAc
# Summary of the method: as §1
# [28] = molecular target: Gal(b1-4)GlcNAc(b1-6)Gal(b1-4)GlcNAc
# Summary of the method: as §1
binder,measurement,setting,value
"Gal 9 (Homo sapiens), O00182 (protein) MAFSGSQAPYLSPAVPFSGTIQGGLQDGLQITVNGTVLSSSGTRFAVNFQTGFSGNDIAFHFNPRFEDGGYVVCNTRQNGSWGPEERKTHMPFQKGMPFDLCFLVQSSDFKVMVNGILFVQYFHRVPFHRVDTISVNGSVQLSYISFQNPRTVPVQPAFSTVPFSQPVCFPPRPRGRRQKPPGVWPANPAPITQTVIHTVQSAPGQMFSTPAIPPMMYPHPAYPMPFITTILGGLYPSKSILLSGTVLPSAQRFHINLCSGNHIAFHLNPRFDENAVVRNTQIDNSWGSEERSLPRKMPFVRGQSFSVWILCEAHCLKVAVDGQHLFEYYHRLRNLPTINRLEVGGDIQLTHVQT",glycan array binding signal (z-score),[1],-0.317
same,glycan array binding signal (z-score),[2],-0.3
same,glycan array binding signal (z-score),[3],-0.322
same,glycan array binding signal (z-score),[4],0.06
same,glycan array binding signal (z-score),[5],-0.307
same,glycan array binding signal (z-score),[6],-0.233
same,glycan array binding signal (z-score),[7],0.9
same,glycan array binding signal (z-score),[8],-0.307
same,glycan array binding signal (z-score),[9],0.055
same,glycan array binding signal (z-score),[10],4.39
same,glycan array binding signal (z-score),[11],-0.288
same,glycan array binding signal (z-score),Fuc(a1-3)GlcNAc,-0.32
same,glycan array binding signal (z-score),[12],-0.303
same,glycan array binding signal (z-score),[13],-0.236
same,glycan array binding signal (z-score),Gal(a1-4)Gal(b1-4)GlcNAc,-0.299
same,glycan array binding signal (z-score),[14],6
same,glycan array binding signal (z-score),[15],4.53
same,glycan array binding signal (z-score),[16],-0.282
same,glycan array binding signal (z-score),[17],-0.315
same,glycan array binding signal (z-score),[18],2.94
same,glycan array binding signal (z-score),[19],-0.269
same,glycan array binding signal (z-score),[20],0.09
same,glycan array binding signal (z-score),[21],4.71
same,glycan array binding signal (z-score),[22],3.87
same,glycan array binding signal (z-score),[23],9.56
same,glycan array binding signal (z-score),[24],4.95
same,glycan array binding signal (z-score),[25],4.2
same,glycan array binding signal (z-score),[26],9.39
same,glycan array binding signal (z-score),[27],0.555
same,glycan array binding signal (z-score),[28],-0.17
